# Source: paper PMC7862700, “An all-to-all approach to the identification of sequence-specific readers for epigenetic DNA modifications on cytosine”
# What was measured:
# Experiment in all cases: DAPPL (digital affinity profiling via proximity ligation, sequencing); 10 mM Tris-HCl pH 7.5, 50 mM NaCl, 1 mM DTT, 4% glycerol, room temperature, 30 min; GST-TFs on glutathione beads, 16-mer random dsDNA library, 0.1% formaldehyde crosslink after washing; high values mean tight binding
# [1] = biological target: T1, FLI1 (Homo sapiens, UniProt Q01543 1-452); settings: protein: recombinant; tags: N-terminal GST; dsDNA, one strand shown
# T1 sequence: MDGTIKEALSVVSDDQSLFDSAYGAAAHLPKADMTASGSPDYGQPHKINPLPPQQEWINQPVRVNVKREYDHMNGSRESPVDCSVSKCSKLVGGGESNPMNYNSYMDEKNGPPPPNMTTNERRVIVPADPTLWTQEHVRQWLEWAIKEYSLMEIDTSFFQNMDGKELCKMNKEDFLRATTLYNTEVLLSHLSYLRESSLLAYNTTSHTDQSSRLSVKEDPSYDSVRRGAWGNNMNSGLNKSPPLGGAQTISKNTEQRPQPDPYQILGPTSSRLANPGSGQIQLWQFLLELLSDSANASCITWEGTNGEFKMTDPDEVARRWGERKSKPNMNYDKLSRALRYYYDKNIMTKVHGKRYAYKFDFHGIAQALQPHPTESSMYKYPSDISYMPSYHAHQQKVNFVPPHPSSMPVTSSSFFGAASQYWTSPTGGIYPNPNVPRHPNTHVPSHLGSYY
# In short: (§1)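 After expression in yeast as GST fusions, human transcription factors were bound to glutathione beads, DNA-barcoded and mixed with a tag-only sample. The pools were incubated with 200 nmole of a 16-mer random double-stranded DNA library in Tris/NaCl/DTT/glycerol buffer (30 min, room temperature), washed and crosslinked with 0.1% formaldehyde. Proximity ligation with BsaI/T4 ligase ran for 1 h at 37 °C, before PCR amplification and sequencing on an Illumina NextSeq500. Binding signal is a hexamer's read frequency for a factor divided by its frequency for the tag-only sample.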
# [2] = biological target: T2, ELK1 (Homo sapiens, UniProt P19419 1-428); settings: protein: recombinant; tags: N-terminal GST; dsDNA, one strand shown
# T2 sequence: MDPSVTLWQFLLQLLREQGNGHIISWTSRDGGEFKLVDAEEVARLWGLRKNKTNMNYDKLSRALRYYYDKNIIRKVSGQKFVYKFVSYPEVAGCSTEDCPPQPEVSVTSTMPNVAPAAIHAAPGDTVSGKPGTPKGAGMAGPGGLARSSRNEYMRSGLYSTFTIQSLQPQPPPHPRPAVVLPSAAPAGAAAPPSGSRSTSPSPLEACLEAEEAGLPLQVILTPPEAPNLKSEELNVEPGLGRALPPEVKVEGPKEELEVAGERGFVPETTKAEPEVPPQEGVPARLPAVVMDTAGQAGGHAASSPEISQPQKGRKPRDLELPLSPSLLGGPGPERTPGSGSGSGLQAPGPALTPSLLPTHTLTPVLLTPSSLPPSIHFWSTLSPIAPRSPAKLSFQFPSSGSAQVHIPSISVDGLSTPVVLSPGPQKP
# In short: as §1
# [3] = biological target: T3, GABPA (Homo sapiens, UniProt Q06546 1-454); settings: protein: recombinant; tags: N-terminal GST; dsDNA, one strand shown
# T3 sequence: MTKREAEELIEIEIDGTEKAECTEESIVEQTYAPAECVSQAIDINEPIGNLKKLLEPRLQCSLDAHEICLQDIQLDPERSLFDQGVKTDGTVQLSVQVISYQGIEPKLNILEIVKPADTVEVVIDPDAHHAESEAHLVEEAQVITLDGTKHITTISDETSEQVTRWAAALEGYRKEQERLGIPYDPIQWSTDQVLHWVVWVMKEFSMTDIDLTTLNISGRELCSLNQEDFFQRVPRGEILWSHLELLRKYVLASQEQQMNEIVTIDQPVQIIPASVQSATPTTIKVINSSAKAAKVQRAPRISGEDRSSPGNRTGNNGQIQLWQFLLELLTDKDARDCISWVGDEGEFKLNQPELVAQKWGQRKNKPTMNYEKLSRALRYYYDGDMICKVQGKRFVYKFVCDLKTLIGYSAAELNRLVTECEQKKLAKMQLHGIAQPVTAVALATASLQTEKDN
# In short: as §1
# [4] = biological target: T4, ERG (Homo sapiens, UniProt P11308 1-479); settings: protein: recombinant; tags: N-terminal GST; dsDNA, one strand shown
# T4 sequence: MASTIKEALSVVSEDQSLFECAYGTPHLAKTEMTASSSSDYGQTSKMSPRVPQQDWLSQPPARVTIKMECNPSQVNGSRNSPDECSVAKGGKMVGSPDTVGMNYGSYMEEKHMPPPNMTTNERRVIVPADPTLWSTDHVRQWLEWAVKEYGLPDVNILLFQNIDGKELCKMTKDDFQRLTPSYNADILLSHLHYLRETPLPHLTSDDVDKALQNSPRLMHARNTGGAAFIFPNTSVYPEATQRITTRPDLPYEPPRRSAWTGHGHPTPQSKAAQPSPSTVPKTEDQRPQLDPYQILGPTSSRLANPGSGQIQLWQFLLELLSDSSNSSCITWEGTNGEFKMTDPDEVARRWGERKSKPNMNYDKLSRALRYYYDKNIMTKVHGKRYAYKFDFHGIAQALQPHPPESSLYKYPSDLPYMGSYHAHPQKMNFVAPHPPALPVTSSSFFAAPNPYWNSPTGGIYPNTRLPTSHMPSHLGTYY
# In short: as §1
# [5] = biological target: ELF1 (Homo sapiens, UniProt P32519 1-619); settings: protein: recombinant; tags: N-terminal GST; dsDNA, one strand shown
# Chain of ELF1 (P32519 whole entry): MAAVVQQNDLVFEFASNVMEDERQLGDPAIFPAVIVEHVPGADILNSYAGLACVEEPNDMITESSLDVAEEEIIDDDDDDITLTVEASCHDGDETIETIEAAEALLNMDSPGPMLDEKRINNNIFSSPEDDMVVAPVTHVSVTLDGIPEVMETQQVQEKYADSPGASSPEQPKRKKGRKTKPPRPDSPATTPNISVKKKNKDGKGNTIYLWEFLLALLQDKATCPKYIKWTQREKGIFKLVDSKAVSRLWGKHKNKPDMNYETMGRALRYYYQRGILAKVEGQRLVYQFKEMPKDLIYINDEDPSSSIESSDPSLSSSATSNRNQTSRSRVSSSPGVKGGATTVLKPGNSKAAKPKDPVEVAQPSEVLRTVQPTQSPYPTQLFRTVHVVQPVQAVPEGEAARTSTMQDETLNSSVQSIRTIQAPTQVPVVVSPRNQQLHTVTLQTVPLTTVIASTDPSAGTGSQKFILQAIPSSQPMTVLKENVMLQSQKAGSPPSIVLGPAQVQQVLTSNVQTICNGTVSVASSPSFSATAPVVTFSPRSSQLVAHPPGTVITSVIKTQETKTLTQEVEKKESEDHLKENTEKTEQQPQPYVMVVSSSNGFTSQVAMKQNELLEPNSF
# In short: as §1
# [6] = biological target: T5, EHF (Homo sapiens, UniProt Q9NZC4 1-300); settings: protein: recombinant; tags: N-terminal GST; dsDNA, one strand shown
# T5 sequence: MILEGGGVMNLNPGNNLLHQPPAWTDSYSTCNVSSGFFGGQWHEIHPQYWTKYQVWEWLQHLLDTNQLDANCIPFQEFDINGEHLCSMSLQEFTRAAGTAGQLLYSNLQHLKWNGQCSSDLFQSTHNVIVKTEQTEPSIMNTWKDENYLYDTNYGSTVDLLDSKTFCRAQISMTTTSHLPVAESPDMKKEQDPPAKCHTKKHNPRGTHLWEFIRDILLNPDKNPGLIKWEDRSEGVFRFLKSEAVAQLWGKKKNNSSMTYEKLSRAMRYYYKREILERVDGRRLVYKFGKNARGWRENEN
# In short: as §1
# [7] = biological target: SPI1 (Homo sapiens, UniProt P17947 1-270); settings: protein: recombinant; tags: N-terminal GST; dsDNA, one strand shown
# In short: as §1
# [8] = biological target: SPIB (Homo sapiens, UniProt Q01892 1-262); settings: protein: recombinant; tags: N-terminal GST; dsDNA, one strand shown
# Chain of SPIB (Q01892 whole entry): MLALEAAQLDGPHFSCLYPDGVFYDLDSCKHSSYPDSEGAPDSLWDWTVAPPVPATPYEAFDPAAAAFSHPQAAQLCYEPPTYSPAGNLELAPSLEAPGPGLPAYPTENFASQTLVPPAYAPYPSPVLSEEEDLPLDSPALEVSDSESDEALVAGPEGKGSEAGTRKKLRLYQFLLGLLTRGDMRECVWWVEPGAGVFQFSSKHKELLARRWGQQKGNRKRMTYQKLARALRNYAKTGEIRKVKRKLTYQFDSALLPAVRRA
# In short: as §1
# [9] = biological target: T6, ELK3 (Homo sapiens, UniProt P41970 1-407); settings: protein: recombinant; tags: N-terminal GST; dsDNA, one strand shown
# T6 sequence: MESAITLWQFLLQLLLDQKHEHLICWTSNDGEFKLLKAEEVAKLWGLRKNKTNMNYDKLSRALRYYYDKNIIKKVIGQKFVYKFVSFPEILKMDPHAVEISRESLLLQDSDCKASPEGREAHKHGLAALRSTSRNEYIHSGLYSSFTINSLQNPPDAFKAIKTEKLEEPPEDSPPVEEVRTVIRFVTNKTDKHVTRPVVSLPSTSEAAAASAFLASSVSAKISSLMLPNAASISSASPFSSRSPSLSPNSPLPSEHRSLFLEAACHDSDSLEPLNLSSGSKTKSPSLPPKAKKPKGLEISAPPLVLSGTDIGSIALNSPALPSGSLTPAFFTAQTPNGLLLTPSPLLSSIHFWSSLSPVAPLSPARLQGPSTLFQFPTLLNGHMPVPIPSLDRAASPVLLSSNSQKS
# In short: as §1
# [10] = biological target: T7, FEV (Homo sapiens, UniProt Q99581 1-238); settings: protein: recombinant; tags: N-terminal GST; dsDNA, one strand shown
# T7 sequence: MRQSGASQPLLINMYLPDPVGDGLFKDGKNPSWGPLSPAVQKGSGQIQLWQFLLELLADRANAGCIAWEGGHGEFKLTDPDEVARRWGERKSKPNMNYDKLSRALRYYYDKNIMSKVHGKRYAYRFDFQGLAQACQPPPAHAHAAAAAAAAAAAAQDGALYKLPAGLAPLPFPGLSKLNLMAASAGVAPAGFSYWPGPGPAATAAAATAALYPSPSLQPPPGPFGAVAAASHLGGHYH
# In short: as §1
# [11] = biological target: ETV5 (Homo sapiens, UniProt P41161 1-510); settings: protein: recombinant; tags: N-terminal GST; dsDNA, one strand shown
# Chain of ETV5 (P41161 whole entry): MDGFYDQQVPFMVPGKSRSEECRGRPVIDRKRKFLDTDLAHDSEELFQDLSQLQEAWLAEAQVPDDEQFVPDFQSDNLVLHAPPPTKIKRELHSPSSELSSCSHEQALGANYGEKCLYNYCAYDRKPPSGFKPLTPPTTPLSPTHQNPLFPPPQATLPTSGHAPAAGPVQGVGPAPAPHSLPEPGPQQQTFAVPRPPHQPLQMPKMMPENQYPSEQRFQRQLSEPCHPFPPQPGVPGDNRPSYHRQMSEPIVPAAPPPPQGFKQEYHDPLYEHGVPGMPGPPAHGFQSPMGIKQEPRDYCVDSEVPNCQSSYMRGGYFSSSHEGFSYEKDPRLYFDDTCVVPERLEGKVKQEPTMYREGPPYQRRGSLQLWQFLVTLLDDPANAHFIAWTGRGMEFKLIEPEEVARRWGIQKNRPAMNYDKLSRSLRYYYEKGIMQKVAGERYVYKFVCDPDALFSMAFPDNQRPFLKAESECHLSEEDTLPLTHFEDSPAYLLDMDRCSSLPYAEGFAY
# In short: as §1
# [12] = biological target: HSF1 (Homo sapiens, UniProt Q00613 1-529); settings: protein: recombinant; tags: N-terminal GST; chain copies: 3; dsDNA, one strand shown
# Chain of HSF1 (Q00613 whole entry): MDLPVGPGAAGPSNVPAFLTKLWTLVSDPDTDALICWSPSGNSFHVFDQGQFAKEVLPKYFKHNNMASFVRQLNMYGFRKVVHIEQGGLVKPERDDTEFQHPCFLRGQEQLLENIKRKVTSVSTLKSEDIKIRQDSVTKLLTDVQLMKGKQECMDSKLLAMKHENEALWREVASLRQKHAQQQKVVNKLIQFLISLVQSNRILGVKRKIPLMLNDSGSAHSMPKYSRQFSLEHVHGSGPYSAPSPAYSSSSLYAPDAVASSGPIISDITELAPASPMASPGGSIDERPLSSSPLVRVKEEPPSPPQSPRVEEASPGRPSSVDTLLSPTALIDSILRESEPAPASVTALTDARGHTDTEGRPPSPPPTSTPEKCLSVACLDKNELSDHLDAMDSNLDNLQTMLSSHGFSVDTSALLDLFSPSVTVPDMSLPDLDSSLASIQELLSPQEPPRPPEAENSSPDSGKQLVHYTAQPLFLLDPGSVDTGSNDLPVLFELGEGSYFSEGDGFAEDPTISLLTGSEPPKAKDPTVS
# In short: as §1
# [13] = biological target: T8, SPIC (Homo sapiens, UniProt Q8N5J4 1-248); settings: protein: recombinant; tags: N-terminal GST; dsDNA, one strand shown
# T8 sequence: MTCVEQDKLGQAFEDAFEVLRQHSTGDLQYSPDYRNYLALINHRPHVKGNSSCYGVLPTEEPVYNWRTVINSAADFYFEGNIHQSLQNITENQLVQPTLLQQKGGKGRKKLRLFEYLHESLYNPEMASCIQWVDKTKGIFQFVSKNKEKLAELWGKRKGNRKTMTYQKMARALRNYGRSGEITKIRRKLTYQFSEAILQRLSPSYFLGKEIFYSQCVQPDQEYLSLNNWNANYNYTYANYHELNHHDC
# In short: as §1
# [14] = biological target: ELF4 (Homo sapiens, UniProt Q99607 1-663); settings: protein: recombinant; tags: N-terminal GST; dsDNA, one strand shown
# Chain of ELF4 (Q99607 whole entry): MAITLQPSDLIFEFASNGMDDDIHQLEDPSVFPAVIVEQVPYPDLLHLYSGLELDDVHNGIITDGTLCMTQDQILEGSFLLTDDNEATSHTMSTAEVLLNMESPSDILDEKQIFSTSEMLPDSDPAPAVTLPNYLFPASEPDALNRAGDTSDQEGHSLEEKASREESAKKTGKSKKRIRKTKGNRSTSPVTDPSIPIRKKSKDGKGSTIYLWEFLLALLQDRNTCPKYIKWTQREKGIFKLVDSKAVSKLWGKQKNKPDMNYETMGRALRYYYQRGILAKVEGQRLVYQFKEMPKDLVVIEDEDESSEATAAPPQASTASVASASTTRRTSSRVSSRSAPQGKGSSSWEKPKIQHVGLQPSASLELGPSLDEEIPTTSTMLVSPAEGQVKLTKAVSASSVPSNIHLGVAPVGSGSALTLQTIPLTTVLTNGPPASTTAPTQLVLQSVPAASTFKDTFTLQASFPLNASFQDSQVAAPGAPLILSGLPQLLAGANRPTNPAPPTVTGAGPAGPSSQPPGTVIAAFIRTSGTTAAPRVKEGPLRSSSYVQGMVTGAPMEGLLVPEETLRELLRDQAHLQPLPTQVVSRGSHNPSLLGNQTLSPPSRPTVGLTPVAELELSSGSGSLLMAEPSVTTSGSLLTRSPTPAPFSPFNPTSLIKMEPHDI
# In short: as §1
# [15] = biological target: T9, ELK4 (Homo sapiens, UniProt P28324-2 1-405); settings: protein: recombinant; tags: N-terminal GST; dsDNA, one strand shown
# T9 sequence: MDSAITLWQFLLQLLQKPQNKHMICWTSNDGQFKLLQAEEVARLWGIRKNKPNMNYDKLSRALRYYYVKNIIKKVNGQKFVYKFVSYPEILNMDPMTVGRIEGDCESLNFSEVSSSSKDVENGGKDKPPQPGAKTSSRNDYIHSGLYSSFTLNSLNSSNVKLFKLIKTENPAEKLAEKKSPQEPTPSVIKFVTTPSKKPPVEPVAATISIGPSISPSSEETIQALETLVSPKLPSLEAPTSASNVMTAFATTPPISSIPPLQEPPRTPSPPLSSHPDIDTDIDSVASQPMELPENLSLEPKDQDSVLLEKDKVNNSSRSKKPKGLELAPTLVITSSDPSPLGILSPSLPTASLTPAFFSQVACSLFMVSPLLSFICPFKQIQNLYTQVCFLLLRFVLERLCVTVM
# In short: as §1
# [16] = biological target: T10, ETV2 (Homo sapiens, UniProt O00321 1-342); settings: protein: recombinant; tags: N-terminal GST; dsDNA, one strand shown
# T10 sequence: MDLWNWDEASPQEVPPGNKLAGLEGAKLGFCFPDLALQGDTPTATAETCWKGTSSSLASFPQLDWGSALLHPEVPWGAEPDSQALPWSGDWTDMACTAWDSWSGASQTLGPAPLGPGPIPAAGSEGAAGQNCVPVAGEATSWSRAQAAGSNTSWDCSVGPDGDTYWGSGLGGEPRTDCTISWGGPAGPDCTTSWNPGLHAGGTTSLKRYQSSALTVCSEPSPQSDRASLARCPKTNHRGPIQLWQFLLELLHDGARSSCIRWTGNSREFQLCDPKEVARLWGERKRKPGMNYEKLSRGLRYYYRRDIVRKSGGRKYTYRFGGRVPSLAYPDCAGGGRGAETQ
# In short: as §1
# [17] = biological target: T11, ELF3 (Homo sapiens, UniProt P78545 1-371); settings: protein: recombinant; tags: N-terminal GST; dsDNA, one strand shown
# T11 sequence: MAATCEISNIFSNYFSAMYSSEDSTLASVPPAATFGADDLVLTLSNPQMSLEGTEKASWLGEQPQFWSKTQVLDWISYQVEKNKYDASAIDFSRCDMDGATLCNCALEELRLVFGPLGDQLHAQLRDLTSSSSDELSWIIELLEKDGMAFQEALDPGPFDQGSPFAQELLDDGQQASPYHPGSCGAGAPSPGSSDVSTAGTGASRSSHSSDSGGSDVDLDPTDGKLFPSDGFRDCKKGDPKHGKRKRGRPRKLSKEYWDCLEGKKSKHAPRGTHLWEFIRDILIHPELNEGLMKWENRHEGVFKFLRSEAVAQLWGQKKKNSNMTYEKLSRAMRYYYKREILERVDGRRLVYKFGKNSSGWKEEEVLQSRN
# In short: as §1
# [18] = biological target: CRX (Homo sapiens, UniProt O43186 1-299); settings: protein: recombinant; tags: N-terminal GST; dsDNA, one strand shown
# Chain of CRX (O43186 whole entry): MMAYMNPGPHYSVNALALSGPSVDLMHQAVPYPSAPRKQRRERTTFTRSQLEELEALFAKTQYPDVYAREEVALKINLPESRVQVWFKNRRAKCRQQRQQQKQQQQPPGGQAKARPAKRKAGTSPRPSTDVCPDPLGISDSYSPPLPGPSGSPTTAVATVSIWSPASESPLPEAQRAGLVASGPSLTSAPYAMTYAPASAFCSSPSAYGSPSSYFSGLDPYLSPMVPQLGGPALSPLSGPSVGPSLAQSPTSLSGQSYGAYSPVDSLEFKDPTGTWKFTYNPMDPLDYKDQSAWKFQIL
# In short: as §1
# [19] = biological target: ETV1 (Homo sapiens, UniProt P50549 1-477); settings: protein: recombinant; tags: N-terminal GST; dsDNA, one strand shown
# Chain of ETV1 (P50549 whole entry): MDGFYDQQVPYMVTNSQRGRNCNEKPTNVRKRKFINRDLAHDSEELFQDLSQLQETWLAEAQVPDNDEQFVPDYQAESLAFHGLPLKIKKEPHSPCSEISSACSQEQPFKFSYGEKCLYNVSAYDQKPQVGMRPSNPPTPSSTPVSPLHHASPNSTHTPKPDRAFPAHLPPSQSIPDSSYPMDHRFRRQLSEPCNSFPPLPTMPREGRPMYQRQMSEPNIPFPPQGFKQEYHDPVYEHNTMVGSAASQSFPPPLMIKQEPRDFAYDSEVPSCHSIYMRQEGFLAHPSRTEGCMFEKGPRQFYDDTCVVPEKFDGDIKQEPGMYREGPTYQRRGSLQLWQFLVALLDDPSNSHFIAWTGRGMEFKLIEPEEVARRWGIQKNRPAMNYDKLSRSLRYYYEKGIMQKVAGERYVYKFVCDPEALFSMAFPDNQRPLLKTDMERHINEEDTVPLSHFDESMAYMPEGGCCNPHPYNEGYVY
# In short: as §1
sequence,measurement,setting,value
CGTTCT,binding signal,[1],"1.37 fold enrichment (6-mer frequency, TF over GST control)"
same,binding signal,[2],"1.41 fold enrichment (6-mer frequency, TF over GST control)"
same,binding signal,[3],"1.44 fold enrichment (6-mer frequency, TF over GST control)"
same,binding signal,[4],"1.55 fold enrichment (6-mer frequency, TF over GST control)"
same,binding signal,[5],"1.5 fold enrichment (6-mer frequency, TF over GST control)"
same,binding signal,[6],"1.3 fold enrichment (6-mer frequency, TF over GST control)"
same,binding signal,[7],"1.39 fold enrichment (6-mer frequency, TF over GST control)"
same,binding signal,[8],"1.43 fold enrichment (6-mer frequency, TF over GST control)"
same,binding signal,[9],"1.52 fold enrichment (6-mer frequency, TF over GST control)"
same,binding signal,[10],"1.45 fold enrichment (6-mer frequency, TF over GST control)"
same,binding signal,[11],"1.45 fold enrichment (6-mer frequency, TF over GST control)"
same,binding signal,[12],"2.27 fold enrichment (6-mer frequency, TF over GST control)"
same,binding signal,[13],"1.45 fold enrichment (6-mer frequency, TF over GST control)"
same,binding signal,[14],"1.47 fold enrichment (6-mer frequency, TF over GST control)"
same,binding signal,[15],"1.43 fold enrichment (6-mer frequency, TF over GST control)"
same,binding signal,[16],"1.39 fold enrichment (6-mer frequency, TF over GST control)"
same,binding signal,[17],"1.4 fold enrichment (6-mer frequency, TF over GST control)"
same,binding signal,[18],"1.49 fold enrichment (6-mer frequency, TF over GST control)"
same,binding signal,[19],"1.37 fold enrichment (6-mer frequency, TF over GST control)"
